Screening results: PubChem, National Center for Advancing Translational Sciences (NCATS)
This is a sample that favours compounds with a hit; in the whole collection about 12% have one here.
PLK1 PBD inh: blocks phosphopeptide binding to human PLK1 polo-box domain; P53350; Plk1 PBD binding of FITC phosphopeptide, fluorescence polarization; Potency, µM, inactives show max response, negative = inhibition, hits mostly inhibitors; 360,000 compounds, 2.8% hits; also: series mostly up to about 57 µM; % is scaled to controls: 0 for no effect and ±100 for the full control effect; nearly all actives have a fitted effect of over 65% in size
Sfp inh: blocks B. subtilis Sfp PPTase activity; 310,000 compounds, 3.5% hits; Potency, µM, for the others: largest response in the series, negative = inhibition, usual class: inhibitors; Biochemical Sfp PPTase activity, qHTS;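 also: the enzyme is Sfp with the accession as filed and its product quenches rhodamine fluorescence; 0% = enzyme reaction without inhibitor and -100% = no enzyme wells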
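Reaction rates are the 30-min fluorescence difference (ex 525, em 598 nm) in wells containing 15 nM Sfp, 5 uM rhodamine-CoA and 12.5 uM BHQ-2-YbbR at pH 7.6 with 10 mM MgCl2.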
G9a block: G9a (human) methyltransferase inhibition | G9a H3K9 monomethylation, AlphaScreen, 2 h | Q96KQ7 | AID 504332 | Potency, µM (highest dose often 102 µM), inactives show top-dose activity, negative = inhibition, usual class: inhibitors | 350,000 compounds, 8.8% hits; also: % is scaled to controls: 0 for no effect and ±100 for the full control effect; nearly all actives have a fitted effect of over 75% in size
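Signal arises when biotinylated H3K9 peptide, once monomethylated, bridges streptavidin donor and antibody-captured acceptor beads. Enzyme at 20 nM was preincubated 15 min with test compounds; peptide 500 nM and SAM 20 uM then reacted for 2 h.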
HP1b binding inh: inhibitors of HP1-beta chromodomain binding to methylated histone tails | 390,000 compounds, 0.56% hits | AlphaScreen HP1-beta / biotin-H3K9me3 peptide binding | AID 540317 | Potency, µM (top dose mostly 114 µM), inactives show at the top dose activity change, negative = inhibition, hits mostly inhibitors; also: nearly all actives have a fitted effect of over 70% in size
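AlphaScreen: HP1-beta (50 nM) preformed 30 min with biotin-H3(1-18)K9me3 peptide (50 nM) in PBS pH 7.4, 0.01% Tween-20. Compound added for 30 min at RT, then streptavidin donor/nickel chelate acceptor beads (10 ug/mL) for 30 min.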
JMJD2A Tudor inh: inhibitors of human JMJD2A Tudor domain | O75164 | AlphaScreen JMJD2A-Tudor / H3K4me3 peptide binding | Potency, µM (doses to about 114 µM), for the others: at the top dose activity change, negative = inhibition, most hits filed as inhibitors | 390,000 compounds, 4.4% hits | AID 504339; also: % is scaled to controls: 0 for no effect and ±100 for the full control effect; nearly all actives have a fitted effect of over 50% in size
BAZ2B inh: BAZ2B (human) inhibition | AlphaScreen BAZ2B-H3K14Ac peptide displacement | 360,000 compounds, 4.4% hits | Q9UIF8 | Potency, µM (doses to about 114 µM), inactives show at the top dose activity change, negative = inhibition, usual class: inhibitors | AID 504333; also: % is scaled to controls: 0 for no effect and ±100 for the full control effect; nearly all actives have a fitted effect of over 60% in size
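Compounds, titrated to a top concentration of 110 uM, were incubated 30 min at room temperature with preformed BAZ2B/acetyl-K14 H3 peptide complex (50 nM each). Proximity signal was measured by AlphaScreen after 20 min with beads.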
* hit, by the source's call; u = inconclusive; x = no result given; [ ] = dose if it differs, or a comment. Calls follow the shape of the dose curve; as a rule, active = well fitted curve in the direction sought with a large enough effect; inconclusive = small, poorly fitted or top-dose-only effect, or another doubt; inactive = no such curve, though single readings can be large; an effect the other way counts as inactive or inconclusive. Potency is read from the fitted curve at half-maximal effect.

SMILES | PLK1 PBD inh | Sfp inh | G9a block | HP1b binding inh | JMJD2A Tudor inh | BAZ2B inh
CCOC(=O)c1c(NC(=O)c2ccc(C)cc2)sc2c1CCCCC2 | x | x | 1.5%[59 µM] | 75.5% | 36.6% | 17.5%
COCCCn1c(=O)c2ccccc2c2ccccc2c1=O | -0.7% | 18.3% | 64.9%[59 µM] | 45.6% | 25.2% | -28.7%
O=C(NC1(C(F)(F)F)NC(=O)N(Cc2ccco2)C1=O)c1cccs1 (centres undefined) | -4.4% | 35.5µM* | u | -9.6% | -22.3% | -5.7%
COc1ccc(CCn2c(=S)[nH]c3ccc(N4CCOCC4)cc3c2=O)cc1OC | u | -11.9% | 17.8µM* | -20.6% | -5.1% | -25.9%
CC(=O)Nc1ccc(S(=O)(=O)N[C@@H](C)C(=O)N2CCN(c3ccccn3)CC2)cc1 | 11.9µM* | x | x | 39.3% | 11.3% | x
Nc1ccccc1Nc1nc2ccccc2[nH]1 | -17.7% | 3.2% | 89.1µM* | -7.5% | -25.5% | u
O=C(c1ccc2oc(Cc3ccc(Cl)cc3)nc2c1)N1CC[C@H](O)C1 | -8.8% | 5.7% | 6.9% | 62.1% | -3.8% | -19.8%
CN(C(=O)COc1cccc(C#N)c1)C1CCS(=O)(=O)C1 (centres undefined) | -6.7% | x | -32.3%[59 µM] | 26.4% | -1.0% | -9.9%
C/C(=N\Nc1nc2ccccc2[nH]1)c1ccc(C)o1 | -11.7% | 14.5% | 3.5%[59 µM] | -24.8% | u | 44.7µM*
Cc1ccc(NC(=S)Nn2cnnc2)cc1 | 10.6µM* | 8.91µM* | 2.82µM* | -17.4% | u | u
CCCCOc1ccc(C(=O)N(Cc2nc(-c3ccc(Cl)cc3)no2)C(C)C)cc1 | x | x | 27.4%[59 µM] | 33.1% | -11.5% | 22.2%
CCOC(=O)OCC1OC(c2ccccc2)C=CC1Oc1cccc(N(C)C)c1 (centres undefined) | x | 15.4% | x | x | x | x
Cc1cccc(NC(=O)NNC(=O)COc2ccc([N+](=O)[O-])cc2)c1C | -11.1% | -2.4% | 13.2% | 27.0% | -4.8% | -2.2%
Cc1ccc(NC(=O)Cn2c(=O)n(Cc3nc(-c4ccccc4)no3)c(=O)c3ccccc32)c(C)c1 | x | x | -7.6%[59 µM] | 18.3% | -11.0% | -5.6%
CCCCNC(=O)CSc1nc2ccccc2nc1Cc1ccccc1 | x | x | 3.9%[59 µM] | 28.2%[57 µM] | 1.6% | 2.8%
CCCN(CCC)CCCNC(=S)Nc1ccc2nc(N3CCN(C)CC3)cc(C)c2c1 | -6.9% | 9.6% | 39.8µM* | -2.6%[57 µM] | -27.0% | -25.3%
Nc1ccc(N2CCCCC2)c2nonc12 | -28.0% | u | x | u | 56.2µM* | 25.1µM*
O=c1[nH]c(N/N=C\c2ccc3c(c2)OCO3)nc2ccccc12 | -10.1% | 20µM* | x | 32.1% | -7.6% | -24.6%
C#CCSc1nc2sc3c(c2c(=O)n1C)CCC3 | -12.6% | -1.5% | 44.7µM* | u | 79.4µM* | 50.1µM*
CCNC(=O)C1CCN(S(=O)(=O)c2ccc(F)cc2)CC1 | 21.2µM* | 13.9% | -39.9% | -10.3% | 25.1µM* | 5.9%
S=c1[nH]nc(-c2ccco2)n1/N=C/c1ccc(Cl)cc1 | u | -19.6% | 1.26µM* | u | 39.8µM* | u
CC1=CC(=O)C=C(C)C1=NOC(=O)/C=C\c1ccccc1 | 1.34µM* | -8.6% | -8.4%[59 µM] | 0.9% | -22.7% | -1.6%
CCOC(=O)c1c(NC(=O)CSc2nnnn2-c2ccc(OC)cc2)sc(C)c1C | 2.12µM* | 5.01µM* | u | u | 50.1µM* | -35.2%
Clc1ccccc1OCCCCn1ccnc1 | -4.7% | 10.0% | 4.2%[59 µM] | 11.1% | -23.2% | -3.7%
COC(=O)NC(c1ccccc1)[C@@]1(C(=O)OC)CCCC1=O (some centres undefined) | x | 10.8% | x | x | x | x
SMILES | PLK1 PBD inh | Sfp inh | G9a block | HP1b binding inh | JMJD2A Tudor inh | BAZ2B inh
COc1ccc(C2NS(=O)(=O)N=C2N)cc1 (centres undefined) | 18.9µM* | 3.4% | 9.7% | 8.1% | -15.0%[11.4 µM] | 0.2%
O=C(CCC(=O)N(CC(=O)NC1CCCC1)Cc1ccccc1Cl)Nc1nccs1 | -16.5% | 14.1% | -8.3%[59 µM] | -0.2% | -12.4% | 1.9%
CCc1noc(C)c1C(=O)N1CCCC(N2CCN(c3cccc(Cl)c3)CC2)C1 (centres undefined) | -29.4% | 2.5% | x | 20.7%[57 µM] | 12.9% | -5.1%
CCc1nn2cc(C(=O)c3ccccc3O)cnc2c1-c1ccc(F)cc1 | -2.4% | 2.0% | u | -14.1% | u | u
COCCCN1C(=O)C(O)=C(C(C)=O)C1c1cccc(F)c1 (centres undefined) | 2.7% | -13.6% | 50.1µM* | 10.6% | u | u
O=C(Nc1cccc(S(=O)(=O)NC2=NCCCCC2)c1)c1cc(-c2ccncc2)nc2ccccc12 | -1.8% | 1.6% | -36.4% | 6.9% | -31.9% | x
Clc1cccc(N2CCN(c3c4c(nc5nncn35)CCC4)CC2)c1 | x | x | -35.6%[59 µM] | 16.4% | -20.8% | u
CC(=O)NC(C)(CC(=O)c1ccccc1)c1ccccc1 (centres undefined) | 0.3% | x | x | 70.4% | -4.2% | x
Cc1ccc(C)c(N2CCN(CCCc3ccccc3)CC2)c1 | -12.0% | -4.2% | -13.9% | 49.3% | -13.0% | -4.7%
CN(C)c1ccc(-c2cc(NCc3cccnc3)ncn2)cc1 | x | -2.7% | x | x | x | x
CCc1ccc(NC(=O)N(CCN2CCOCC2)Cc2ccc3c(c2)CCCN3CC)cc1 | -13.9% | u | 31.6µM* | 28.2µM* | 22.4µM* | u
O=C(COC(=O)/C=C/c1ccc2c(c1)OCO2)NCc1ccccc1 | 2.6% | x | 19.4%[59 µM] | 47.4% | -18.3% | -2.6%
Cc1cc(C)c(S(=O)(=O)Nc2nnc(C)s2)c(C)c1 | 3.36µM* | 2.7% | -11.3%[59 µM] | 21.9% | u | -28.4%
O=C(NCCN1CCOCC1)/C(=C\c1ccc(F)cc1)NC(=O)c1ccccc1 | -12.0% | 9.0% | -7.5% | 53.2% | 0.0% | -5.0%
COc1cc(-c2nnc(SCc3cc(=O)oc4cc(O)c(O)cc34)o2)cc(OC)c1OC | u | -11.1% | 4.47µM* | -44.6% | u | 7.94µM*
O=C(NC(=S)Nc1ccc2c(c1)OCCO2)c1ccccc1F | -1.6% | -11.2% | 31.6µM* | 28.1% | -26.9% | -34.2%
CN1CCN(C(=S)c2cn(Cc3ccccc3F)c3ccccc23)CC1 | 3.9% | -7.8% | 39.8µM* | 2.1% | u | u
Cc1oc2ccc(O)c(CN3CCN(C)CC3)c2c1C(=O)Nc1cccc(Cl)c1C | x | x | -4.7%[59 µM] | -9.1% | -31.2% | -2.4%
CCN(CC)c1ccc(C=Nc2ccc(N(C)C)cc2)c(O)c1 | 67.1% | 50.1µM* | 0.562µM* | u | 56.2µM* | 31.6µM*
COCCCNC(=O)C1=CCN(S(=O)(=O)c2ccc(OC)cc2)CC1 | -16.6% | 9.1% | x | 58.8% | -6.2% | -11.6%
